Source: PubChem BioAssay (Center for Chemical Genomics, University of Michigan)
This excerpt belongs to a sample that is enriched for hits.
Dicer inh: inhibitors of Dicer pre-microRNA processing, primary screen, biochemical, cat-ELCCA, chemiluminescence; cat-ELCCA pre-miR-21 Dicer processing; active compounds read high; AID 1347074, 2019; Endoribonuclease Dicer (Homo sapiens), Q9UPY3; 47,000 tested, 6% active; z-score at 25 µM; in the data active = z-score above about 3, passing the limit was not always enough;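 also: plate controls were vehicle for no effect and no enzyme for full effect; higher signal means more uncleaved substrate so more Dicer inhibition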
Starred values were filed as active, the others as inactive; ! = a repeat was not active.

SMILES | Dicer inh
OC(COc1ccc2oc3c(c2c1)CCCC3)CN1CCN(c2ccccc2)CC1 (centres undefined) | 3.1*
COC(=O)Cc1nc(-c2ccc(Cl)cc2)sc1C | -1
Cn1c(=O)n(C)c2cc(S(=O)(=O)Nc3ccc(C(=O)O)cc3)ccc21 | 0.33
C=C1SC(=Nc2cccc(OC)c2)N(C(=O)c2c(-c3ccccc3Cl)noc2C)C1(C)C | -1.6
CCCCn1c(-c2ccc(N)cc2)nc2ccccc21 | 0.23
Cc1cc(Br)c(NC(=S)NNc2ccccc2)c(Br)c1 | 3.9
Cc1ccc2nc(Cc3ccc4nc(N)sc4c3)oc2c1 | 4.7*
CN(CCc1ccccn1)Cc1cccc(F)c1 | 3.5*
CCCC[S@](=N)(=O)CC[C@H](N)C(=O)O | 0.25
COC(=O)c1ccc(COCOCc2ccc(C(=O)OC)o2)o1 | 0.87
O=S1(=O)N=S(c2ccccc2)c2ccccc21 (centres undefined) | 0.12
C=CCn1c(CSc2nc(-c3ccccc3)cn2-c2ccc(OC)cc2OC)n[nH]c1=S | 3.4*
Cc1ccccc1-c1nc2sc3c(c2c(=O)o1)CCC3 | 0.99
CSc1ccc(C=C2C(=O)OC(C)(C)OC2=O)s1 | 0.88
CS/C(=N\S(=O)(=O)c1ccccc1)N1CCCC1 | 2.1
CCCCOC(=O)C1=C(C)NC2=C(C(=O)CCC2)C1c1ccc(OC)c(Br)c1 (centres undefined) | -0.67
Cc1cc(C)c(NC(=S)NCc2csc3ccccc23)c(C)c1 | 2.5
Cc1cc(-c2nnc(C(F)(F)F)o2)ccc1NC(=O)c1cccs1 | 0.09
Cc1noc(C)c1NC(=O)NC1CCCc2ccccc21 (centres undefined) | -0.44
Cc1cccc(N2C(=O)CC(n3ccnc3)C2=O)c1C (centres undefined) | 3.5*
COC(=O)c1scc2c(Sc3nccn3C)cc(C(F)(F)F)nc12 | 0.21
COc1ccc(-c2cc3ncc(-c4ccc(OC)c(OC)c4)c(N)n3n2)cc1 | -0.09
CC(C)Cn1c(=N)c(C#N)cc2c(=O)n3ccccc3nc21 | -0.64
Cc1nc(-c2cc(C(C)(C)C)c(O)c(C(C)(C)C)c2)cs1 | 3.3
COC(=O)c1sc(-c2ccc(Cl)cc2)cc1NC(=O)c1cc(C)nn1C | -0.98
SMILES | Dicer inh
CCOC(=O)c1ccc(N2CCCCC2)c(NC(=O)c2sc3ccccc3c2Cl)c1 | -1.2
N#CC1=C(N)Oc2n[nH]c(-c3ccccc3)c2C1c1ccc(Cl)cc1 (centres undefined) | -5.1
CCOC(=O)C(NCCOC)(NC(=O)c1ccccc1Cl)C(F)(F)F (centres undefined) | 4.6*
Cc1ccc(-c2cc3nccc(-c4cc(C)ccc4O)n3n2)cc1 | -2
COc1ccc(-c2noc(CSc3nc(N)c(-c4ccccc4)c(=O)[nH]3)n2)cc1 | 3.9*
Cc1ccc(CSc2nnc(-c3ccncc3)o2)cc1 | 0.41
O=C1C(=O)N(CCCN2CCOCC2)C(c2ccccc2)/C1=C(\O)c1ccc(Br)cc1 (centres undefined) | 2.3
O=C(Nc1ccc2c(c1)OCCO2)Nc1nnc(C2CC2)s1 | 2.1
COc1ccc(-c2cc(-c3nc4c5c(ncn4n3)CCC5)[nH]n2)cc1 | -0.65
CCOc1ccc2nc(Nc3nc(C)cc(C(F)(F)F)n3)nc(C)c2c1 | 35
O=C(C1=NNCC1c1c2ccccc2cc2ccccc12)c1ccc(Br)cc1 (centres undefined) | -0.74
O=c1cc(C(F)(F)F)[nH]n1-c1ccccc1 | -2.6
COc1ccc(Nc2nc(N)nc(CN3CCOCC3)n2)cc1 | -0.21
COc1ccc(N2C(=O)C3ON(c4ccccc4)C(c4ccco4)C3C2=O)cc1 (centres undefined) | 0.58
Cc1nc(-c2ccc(C)c(C)c2)c(CC(=O)O)s1 | 2.3
C=CCOc1ccc(C2c3c(oc4ccccc4c3=O)C(=O)N2c2nc(C)c(C(=O)OC)s2)cc1 (centres undefined) | 1.3
CCOC(=O)c1ccc(Oc2nc(NC)nc(SC)n2)cc1 | 5.6*
Cn1cnc(S(=O)(=O)NCCN2CCNC2=O)c1 | -2.9
O=C(O)C1=C(C(=O)Nc2ccccc2)SCCS1 | -0.77
S=C(NNc1ccccc1)c1ccccc1 | 5.2*
COC(=O)C1=C(O)CSC1=Nc1ccccc1 | 0.42
COc1cc(S(=O)(=O)N2CCOCC2)c(OC)cc1Cl | 1.1
COc1ccccc1N1CCN(S(=O)(=O)c2ccc(-c3ccno3)s2)CC1 | 2.2
N#C/C(=C\N1CCOCC1)C(=O)Nc1ccc(F)c(Cl)c1 | -0.47
C=CCOC(=O)C1=C(C)NC2=C(C(=O)CC(C)(C)C2)C1c1cc(Cl)c(O)c(OC)c1 (centres undefined) | -0.7
SMILES | Dicer inh
O=C(O)CCCNc1nc(Cl)nc(N2CCCCC2)n1 | 5.7*
CO/N=C1\CCCc2c(C(=O)N/N=C/C(C)(C)C)sc(SC)c21 | 1.5
Cc1cc(NC(=O)c2ccc3c(c2)OCCO3)no1 | 4.2*
C=CCN1C(=O)C(O)(CC(=O)c2ccc(OC)c(OC)c2)c2ccccc21 (centres undefined) | -0.72
CSc1nc2ccccc2n2cccc12 | -0.96
CCNC(=O)N(Cc1ccccc1)Cc1cccnc1 | 1.9
CCOc1ccc(C2C(C(=O)OC3CCCC3)=C(C)NC3=C2C(=O)CCC3)cc1 (centres undefined) | -0.92
CC1=CC(C)(C)Nc2ccc(OC(=O)c3ccc(Br)cc3)cc21 | -1.7
COc1ccccc1N1C(=O)C2CCCCC2C1=O (centres undefined) | -1.8
CC1(C)CC(=O)C2=C(C1)OC1=C(C(=O)CC(C)(C)C1)C2c1ccc(Br)cc1 | 0.76
Nc1ncnc2c1ncn2CCc1ccccc1 | -0.86
CCOc1ccc(/C=C2\N=C(SC)SC2=O)cc1 | 0.72
CCOC(=O)C1=C(C)NC2=C(C(=O)CCC2)C1c1ccccc1N1CCC(C(=O)OCC)CC1 (centres undefined) | -0.16
CC[n+]1c(C)n(-c2ccccc2)c2ccccc21 | 10*
Cc1ccc(C2CC(C(F)(F)F)n3nc(C(=O)NC4CCCC4)c(Cl)c3N2)cc1 (centres undefined) | 0.93
C=CCOc1ccc(/C(O)=C2/C(=O)C(=O)N(CCCN(C)C)C23C(=O)N(C)c2ccccc23)cc1C (centres undefined) | 2.5
C=CCN1C(=O)NC2C1N(S(C)(=O)=O)CCN2S(C)(=O)=O (centres undefined) | 5.8*
O=C(NCc1c(F)cccc1Sc1ccc(Cl)cc1)Nc1ccc(Cl)cc1 | 0.67
O=C(COC(=O)c1ccccc1-c1ccccc1)c1ccccc1 | 2.1
O=C(c1cnn(-c2ccc(Cl)cc2)c1C(F)(F)F)N1CCN(c2ncnc3ccsc23)CC1 | 0.41
CC(C)NC(=O)C1c2ccccc2Oc2ccccc21 | 2.8
Fc1ccc(NCn2nnc3cc(Cl)ccc32)cc1 | 1
Cc1cccc(NC(c2cccnc2)c2ccc3cccnc3c2O)n1 (centres undefined) | 3.5*
CN(C)/C=N/NC(=O)Cc1csc2nc(-c3ccccc3)nn12 | 0.23
C=CCN=C1CC(C)(C)CC(=O)/C1=C(\O)CCC(=O)OC | 2.4
SMILES | Dicer inh
Nc1nc(NCc2cccs2)nn1-c1ccccc1 | 4.3*
COc1ccccc1Nc1nc2nonc2nc1Nc1cccc(Br)c1 | 1.6
CCc1ccc(C2C(C(=O)OC(C)C)=C(C)NC3=C2C(=O)CCC3)cc1 (centres undefined) | -0.57
Cc1ccc(C)c(Nc2nnc(-c3ccc(C)c(S(=O)(=O)NCCO)c3)c3ccccc23)c1 | 0.3
CCCCCc1c(O)nc(SCCN2CCOCC2)n(-c2ccccc2)c1=O | 3.3*
CCc1nc2ccccc2n1CC(O)COc1ccc(Cl)cc1 (centres undefined) | -0.72
Cc1ccc2ncc(NC(=O)c3ccccc3)c(=O)n2c1 | 0.38
